Records with an inconclusive call do not appear. Calls of active or inactive are those of the source. The call rests on the fitted dose curve; in most records, active means well fitted curve in the direction sought with a large enough effect; inconclusive means small, poorly fitted or top-dose-only effect, or another doubt; inactive means no such curve, though single readings can be large or run the other way.

Drawing on PubChem BioAssay (NCATS), this text covers outcome for 21 compounds.

Sequence of Ferritin light chain (Equus caballus) (P02791 2-175 limits assumed): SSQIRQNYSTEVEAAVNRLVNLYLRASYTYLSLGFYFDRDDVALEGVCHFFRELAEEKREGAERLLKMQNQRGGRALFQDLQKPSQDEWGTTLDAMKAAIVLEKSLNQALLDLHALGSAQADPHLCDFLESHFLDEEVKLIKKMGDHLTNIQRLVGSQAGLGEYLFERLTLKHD

The assay has as its target Ferritin light chain (Equus caballus) (UniProt P02791). Put plainly: qHTS Validation Assay for Identification of Novel General Anesthetics (AID 2323). The following applies: horse apoferritin, anesthetic-site fluorescent probe displacement; series mostly up to 76.9 µM. The text has this:
Source: NIH Chemical Genomics Center [NCGC]
Assay Submitter: Roderic Eckenhoff, University of Pennsylvania
Screening Center PI: Christopher P. Austin, NIH
Probe Development: NIH Chemical Genomics Center [NCGC]
Anesthetic development has remained a largely empirical process. There are growing concerns about the cognitive effects of known general anesthetics and acceleration of the onset of neurodegenerative disease. The compounds' toxicity and multiple specific binding targets in the mammalian brain [4] has made them less attractive as drug leads. In this assay, a GABAergic mimetic model system, apoferritin and a profluorescent 1-aminoanthracene ligand (1-AMA), was used to construct a competitive binding assay for identification of novel general anesthetics. The assay was validated for 1-AMA using other known anesthetics, such as isoflurane (CID:3763) and propofol (CID: 4943), [6].
[1] S.L. Bianchi, T. Tran, C. Liu, S. Lin, Y. Li, J.M. Keller, R.G. Eckenhoff, and M.F. Eckenhoff, Brain and behavior changes in 12-month-old Tg2576 and nontransgenic mice exposed to anesthetics. Neurobiol Aging 29 (2008) 1002-10.
[2] Z. Xie, Y. Dong, U. Maeda, R.D. Moir, W. Xia, D.J. Culley, G. Crosby, and R.E. Tanzi, The inhalation anesthetic isoflurane induces a vicious cycle of apoptosis and amyloid beta-protein accumulation. J Neurosci 27 (2007) 1247-54.
[3] P. Honegger, and J.M. Matthieu, Selective toxicity of the general anesthetic propofol for GABAergic neurons in rat brain cell cultures. J Neurosci Res 45 (1996) 631-6.
[4] M.F. Eckenhoff, K. Chan, and R.G. Eckenhoff, Multiple specific binding targets for inhaled anesthetics in the mammalian brain. J Pharmacol Exp Ther 300 (2002) 172-9.
[5] C.A. Butts, J. Xi, G. Brannigan, A.A. Saad, S.P. Venkatachalan, R.A. Pearce, M.L. Klein, R.G. Eckenhoff, and I.J. Dmochowski, Identification of a fluorescent general anesthetic, 1-aminoanthracene. Proc Natl Acad Sci U S A 106 (2009) 6501-6.
[6] W.A. Lea, J. Xi, A. Jadhav, L. Lu, C.P. Austin, A. Simeonov, and R.G. Eckenhoff, A high-throughput approach for identification of novel general anesthetics. PLoS One 4 (2009) e7150.
Three uL of reagents (free 1-AMA (50% saturated solution of 1-aminoanthracene
in PBS) in columns 3, 4 as negative control and 1-AMA/apoferritin mixture (10 uM horse-spleen apoferritin in 50% saturated 1-aminoanthracene in PBS) in columns 1, 2, 5-48) was dispensed into 1536-well Greiner black assay plates. Compounds (23 nL) were transferred via Kalypsys pintool equipped with 1,536-pin array (10 nL slotted pins, V&P Scientific, San Diego, CA). Titration of the positive control, propofol, were delivered via pin transfer from separate control plates to the 2nd column of each assay plate. The starting concentration of the control, dissolved in DMSO, was at 160 mM, followed by two-fold dilution points in duplicate, for a total of 16 concentrations. The plates were incubated for 10 min at room temperature, and then read on an EnVision HTS multilabel reader (Perkin-Elmer, Waltham, MA) (end point read, 3 min/plate) using Fura2 BFP excitation filter (380 nm, bandwidth 10 nm) and fluorescein emission filter (535 nm, bandwidth 25 nm) set. A LANCE/DELFIA dichroic mirror with a cutoff wavelength at 400 nm was used to maximize signal accuracy and strength. Vehicle-only plates, with DMSO being pin-transferred to the entire column 5-48 compound area, were inserted uniformly at the beginning and the end of each library in order to monitor for and record any shifts in the background. Activity was computed as the normalized fluorescence response relative to free 1-AMA and 1-AMA/apoferritin complex values. Concentration-effect relationships were derived by using curve fitting algorithms developed in-house (http://ncgc.nih.gov/pub/openhts/). A four parameter Hill equation was fitted to the concentration-response data by minimizing the residual error between the modeled and observed responses.
For `COc1ccc(-n2nc(C(F)(F)F)cc2-c2ccc(Cl)cc2)cc1`, the result was inactive.

Consider `CC(O)C(C)OC(=O)[C@@H]1C[C@@H]2c3cccc4c3c(cn4C(C)C)C[C@H]2N(C)C1` (stereo partly specified), for which the outcome was inactive.

Take `CC(=O)OCC1=C(C(=O)[O-])N2C(=O)[C@@H](NC(=O)CCC[C@@H](N)C(=O)[O-])[C@H]2SC1.[Zn+2]`: the outcome was inactive.

Take `Nc1nc2ccc(Cl)cc2c2nc(-c3ccco3)nn12`: the call was inactive.

As to `C=CCN1CCC2(C)c3cc(O)ccc3CC1C2C` (stereo unspecified), the compound was classed as inactive.

Take `N[C@H](CCCCCP(=O)(O)O)C(=O)O`: the result was inactive.

On to `COc1ccc2[nH]cc(CCN(C)C)c2c1`, for which the result was inactive.

`N[C@@H](Cn1cc(I)c(=O)[nH]c1=O)C(=O)O`: the compound was called inactive.

For the compound `C[N+]1(C)CCc2cc3c(cc2C1C1OC(=O)c2c1ccc1c2OCO1)OCO3` (stereo unspecified), the outcome was inactive.

With `COc1ccc(CCN)cc1O`, the compound was classed as inactive.

`CCCCCCCCCC[Si](C)(C)CCC(=O)NC(Cc1ccc(C)cc1)c1ccccc1` (stereo unspecified): the call was inactive.

In the case of `CP(=O)(O)CCCN`, the compound was called inactive.

For `Nc1nc(N)c2nc(CNc3ccc(C(=O)NC(CCC(=O)O)C(=O)O)cc3)cnc2n1` (stereo unspecified), the compound was classed as inactive.

With `O=[N+]([O-])c1ccc(O[C@@H]2O[C@H](CO)[C@@H](O)[C@H](O)[C@H]2F)c([N+](=O)[O-])c1`, the outcome was inactive.

With `CN1CCN(c2ccc3ccccc3n2)CC1`, the result was inactive.

Consider `Nc1nc2[nH]c(=O)cnc2c(=O)[nH]1`, for which the call was inactive.

For the compound `CN1CCc2cc(O)cc3c2C1Cc1ccc(O)c(O)c1-3` (stereo unspecified), the compound was classed as inactive.

Consider `N#CC(C#N)=Cc1ccc([N+](=O)[O-])c(O)c1`, for which the result was inactive.

Take `COc1cc(CCN)ccc1O`: the result was inactive.

As to `C[C@@H]1O[C@@H](O[C@H]2C[C@@H](O)[C@]3(CO)[C@@H]4C(CC[C@]3(O)C2)[C@@]2(O)CC[C@H](C3=CC(=O)OC3)[C@@]2(C)C[C@H]4O)[C@H](O)[C@H](O)[C@H]1O` (stereo partly specified), the outcome was inactive.

On to `COC(=O)c1cc2c(cn1)[nH]c1ccccc12`, for which the compound was classed as inactive.
